Bioassay records: PubChem BioAssay, Sanford-Burnham Center for Chemical Genomics
CF NFkB inh – inhibitors of cystic fibrosis induced NF-kB; KKLEB NF-kB-GFP reporter, PAF-induced, GFP fluorescence overnight; inhibition, % at 5 µM; actives 0.86% (n = 360,000); AID 588850;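 active means at least 50% inhibition at 5 µM, scaled per plate between neutral and stimulator controls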;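 further: PAF is a Pseudomonas aeruginosa culture filtrate used as stimulus; plate controls were PAF-stimulated DMSO wells for no effect and unstimulated DMSO wells for full effect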
TROY NFkB inh – inhibitors of TROY-dependent NF-kB signaling; Q293 LMP1-TROYcd NF-kB luciferase reporter, 4 h; inhibition, % at 10 µM; actives 0.98% (n = 360,000); AID 1347056;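 active means compounds whose plate-normalised and pattern-corrected inhibition of the luciferase reporter signal at the single screening dose is 50% or more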
HIF-2a inh – HIF-2a inhibition | 786-0 RCC cells HIF-2a reporter, luciferase luminescence, overnight | inhibition, % at 18.8 µM | AID 624352 | actives 0.72% (n = 360,000);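 active means inhibition of the luminescence signal of 40% or more relative to plate controls, in a single-dose primary screen at 18.75 µM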
Peg3 prom inh-1 – Peg3 promoter activity inhibition; HeLa PEG-Prom luciferase reporter, luminescence, overnight; inhibition, % at 20 µM; actives 1.7% (n = 360,000); AID 588405;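 active means inhibition of at least 50% at 20 µM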
KKLEB cytotox – counter-screen for CF NF-kB inhibitors: cytotoxicity; AID 602141; actives 0.36% (n = 360,000); activity change (cytotoxicity), % at 5 µM; KKLEB CF airway cells viability, ATPlite luminescence, overnight; hits give low values; cells stimulated with P. aeruginosa culture filtrate;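 active means corrected activity change at or below -50% at 5 µM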
TWEAK Fn14 block – TWEAK-Fn14 signaling inhibition. TWEAK-stimulated Fn14 reporter cells, luciferase luminescence, 8 h. inhibition, % at 10 µM. actives 2% (n = 360,000). AID 1159606; in the data active means inhibition above about 50%
Peg3 prom inh-2 – Peg3 promoter inhibition confirmation; shares compounds with Peg3 prom inh-1; HeLa PEG-Prom luciferase reporter, luminescence, overnight; AID 602417; inhibition, % at 20 µM; actives 84% (n = 1,300);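 active means at 20 µM dose, 40% or more inhibition averaged across four replicates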
Mdm2-MdmX confirm – confirmation of inhibitors of human Mdm2/MdmX interaction, set 2. SaOS-2 split-luciferase Mdm2/MdmX complementation, luminescence. actives 99% (n = 740). inhibition, % at 8 µM. AID 504601. shares compounds with HIF-2a inh;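 active means mean inhibition of the luminescence signal across two replicates at or above 26 percent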
Target sequence (O15151 whole entry, looked up): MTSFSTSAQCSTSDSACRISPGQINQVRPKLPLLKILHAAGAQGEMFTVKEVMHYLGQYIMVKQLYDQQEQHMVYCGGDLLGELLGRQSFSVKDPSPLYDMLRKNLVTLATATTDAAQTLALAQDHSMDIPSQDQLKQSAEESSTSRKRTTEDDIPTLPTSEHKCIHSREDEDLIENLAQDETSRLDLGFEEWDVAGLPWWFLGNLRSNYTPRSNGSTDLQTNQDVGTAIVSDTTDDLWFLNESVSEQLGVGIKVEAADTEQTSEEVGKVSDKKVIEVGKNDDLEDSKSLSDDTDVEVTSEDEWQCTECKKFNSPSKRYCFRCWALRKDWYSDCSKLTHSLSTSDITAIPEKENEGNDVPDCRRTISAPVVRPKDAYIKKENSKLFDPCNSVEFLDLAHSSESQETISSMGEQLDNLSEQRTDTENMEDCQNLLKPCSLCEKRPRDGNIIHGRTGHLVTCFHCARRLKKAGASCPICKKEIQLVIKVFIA
Target sequence (Q00987 whole entry, looked up): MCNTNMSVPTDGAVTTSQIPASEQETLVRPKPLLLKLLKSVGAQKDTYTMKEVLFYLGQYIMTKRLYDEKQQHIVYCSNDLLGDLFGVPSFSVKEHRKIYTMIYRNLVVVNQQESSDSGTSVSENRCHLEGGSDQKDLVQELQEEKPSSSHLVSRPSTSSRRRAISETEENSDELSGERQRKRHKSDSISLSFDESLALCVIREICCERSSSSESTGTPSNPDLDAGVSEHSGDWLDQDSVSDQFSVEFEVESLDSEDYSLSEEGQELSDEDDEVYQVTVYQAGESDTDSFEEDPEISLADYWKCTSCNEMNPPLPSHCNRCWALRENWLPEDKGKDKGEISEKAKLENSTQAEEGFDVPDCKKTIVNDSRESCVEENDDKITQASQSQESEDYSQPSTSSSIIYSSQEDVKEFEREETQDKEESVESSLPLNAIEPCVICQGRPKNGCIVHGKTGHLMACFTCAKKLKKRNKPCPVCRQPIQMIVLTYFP
HIF-2a conf – HIF-2a inhibition, single concentration confirmation; 786-0 RCC cells, HIF-2a luciferase reporter luminescence, overnight; AID 651580; shares compounds with HIF-2a inh; inhibition, % at 18.8 µM; actives 56% (n = 1,800);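 active means mean inhibition across four replicates of at least 40 percent at the single tested concentration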
HIF-1a counter – counter-screen for HIF-2a inhibitors: HIF-1a inhibition in MiaPaCa-2 cells; shares compounds with HIF-2a inh; AID 651589; actives 72% (n = 1,800); inhibition, % at 18.8 µM; MiaPaCa-2 HIF-1a luciferase reporter, desferoxamine, overnight;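 active means mean inhibition of the reporter signal across four replicates at the single tested dose of 50% or more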
Starred values were filed as active, the others as inactive; / = no result given. Most compounds without a hit are left out; they make up all but 4% or so of the library.

SMILES	CF NFkB inh	TROY NFkB inh	HIF-2a inh	Peg3 prom inh-1	KKLEB cytotox	TWEAK Fn14 block	Peg3 prom inh-2	HIF-2a conf	HIF-1a counter	others
CC1=CC2C(C(O)CC3(C)C2CC(C)C32OCOC23COCO3)C2(C)C/C(=C\O)C(=O)C=C12 (centres undefined)	95.7*	83.4*	95.1*	101.5*	-95.2*	108.6*	96.7*	52.5*	107.8*
CCc1ccc(NC(=O)C2CCN(S(=O)(=O)c3ccc4[nH]c(=O)ccc4c3)CC2)cc1	-32.4	6.3	7.3	5.8	5.6	-7.2	/	/	/
COC(=O)C1=C(C)N(Cc2ccco2)C(=O)/C1=C\c1ccc(N(C)C)cc1	-34.5	-2.1	-2.2	0.0	-18.9	-4.3	/	/	/
COc1cccc(CN(C)C(=O)c2ccc(S(=O)(=O)Nc3ccccc3F)cc2)c1OC	-1.3	-10.8	8.1	1.9	7.8	-22.1	/	/	/
Cc1cc(=O)n(C(C)Cc2ccccc2)n1C(C)Cc1ccccc1 (centres undefined)	9.3	-6.7	5.6	-12.9	-10.5	18.7	/	/	/
COC(=O)Cc1[nH]n(-c2nc3ccccc3s2)c(=O)c1C(C)=Nc1ccc(C)cc1	4.2	81.8*	87.0*	90.6*	7.6	91.2*	93.8*	92.2*	102.0*
CCc1ccc(N=c2c([N+](=O)[O-])nn(-c3ccc4c(c3)OCCO4)n2O)cc1	-9.6	26.4	-118.8	-165.4	3.7	25.7	/	/	/
COC(=O)Cc1[nH]n(-c2nc3ccccc3s2)c(=O)c1C(C)=Nc1ccc(Cl)cc1	10.9	43.5	85.1*	94.4*	-14.7	16.7	93.9*	93.1*	101.6*
CSc1cccc(N2CC(C(=O)N(Cc3nnc(-c4ccccc4Cl)o3)C3CC3)CC2=O)c1 (centres undefined)	3.4	-21.2	3.5	17.5	-19.1	-18.7	/	/	/
CCOC(=O)c1cnc(Nc2nc3ccccc3o2)nc1C	-13.0	56.1*	74.2*	79.0*	-24.3	93.5*	68.6*	81.2*	71.1*
Cc1ccc(N(Cc2cc(=O)[nH]c3ccccc23)C(=O)CCl)c(C)c1	41.6	-4.1	18.9	71.4*	-14.9	63.1*	76.4*	/	/	Mdm2-MdmX confirm=101.0*
N/C(=N\OC(=O)c1ccc(F)cc1)c1nonc1N	-13.8	-69.9	-31.1	-19.8	5.9	-13.6	/	/	/
Cc1cc(C(=O)Nc2cccc(C(=O)O)c2)oc1C	5.6	-62.8	81.0*	81.6*	-2.9	21.8	51.7*	77.9*	-14.9
CSCc1ccc(C(=O)NC(C)c2ccc(-n3ccnc3)cc2)cc1 (centres undefined)	2.8	-26.0	-41.6	-27.4	7.4	-2.2	/	/	/
CCCC(=O)NC(c1ccc(Cl)cc1)c1ccc2cccnc2c1O (centres undefined)	-26.9	17.4	25.1	57.4*	-0.1	1.0	64.7*	/	/	Mdm2-MdmX confirm=92.2*
S=C(Nc1ccccc1)Nc1ccc(OCc2ccc(Cl)cc2Cl)cc1	2.0	80.8*	92.8*	78.7*	0.4	31.9	73.5*	97.9*	99.7*
COc1ccc(-c2nsc3c(N4CCCCC4C)ncnc23)cc1 (centres undefined)	-4.2	90.5*	83.7*	97.1*	-46.3	97.6*	84.9*	92.2*	102.5*
CCOC(=O)c1c(SCCN2CCCCC2)n(-c2ccccc2)c(=S)n(-c2ccccc2)c1=O	7.0	16.8	87.4*	108.1*	-7.9	18.5	99.0*	67.7*	100.6*
O=[N+]([O-])c1nn(-c2ccc3c(c2)OCCO3)n(O)c1=Nc1ccc(Cl)cc1	-7.8	87.9*	61.0*	71.9*	16.7	100.5*	74.3*	76.9*	100.5*
Cc1cccc(C(O)C(O)c2cccc(C)n2)n1 (centres undefined)	15.5	16.1	-4.3	-2.1	5.8	0.2	/	/	/
COc1ccc(C(=O)NC(=S)NNC(=O)c2ccccc2C)cc1	-14.4	-53.8	-53.8	-18.9	7.9	-27.0	/	/	/
CC(C)(C)C(=O)Nc1cc2nn(-c3ccccc3)nc2cc1Cl	3.3	90.7*	75.0*	62.4*	-93.9*	108.2*	85.9*	91.0*	94.6*
O=[N+]([O-])c1cc(/C=N/NC(=S)Nc2ccccc2Cl)ccc1Cl	-24.1	5.1	69.7*	96.2*	6.8	-39.7	17.3	10.8	103.7*
CC(=O)NC(c1ccc(Cl)cc1Cl)c1ccc2cccnc2c1O (centres undefined)	-11.9	28.5	25.1	56.2*	6.7	9.1	59.0*	/	/	Mdm2-MdmX confirm=86.0*
CCCCC(=O)NC(c1ccccc1OC)c1ccc2cccnc2c1O (centres undefined)	-17.2	-9.8	12.6	62.5*	-6.7	-2.6	68.6*	/	/	Mdm2-MdmX confirm=87.0*
SMILES	CF NFkB inh	TROY NFkB inh	HIF-2a inh	Peg3 prom inh-1	KKLEB cytotox	TWEAK Fn14 block	Peg3 prom inh-2	HIF-2a conf	HIF-1a counter	others
CN1OC[C@@H]2CN(C(=O)C(C)(C)C)[C@H](c3cccc(N4CCOCC4)c3)C[C@@H]21	10.6	-33.9	4.4	10.6	-7.9	-3.4	/	/	/
CCCCCc1ccc(OCCCC[n+]2cccc(C)c2)c(CCCCC)c1	57.7*	58.6*	95.5*	97.5*	-46.7	70.0*	96.6*	33.0	105.8*	Mdm2-MdmX confirm=102.2*
CN(C)/C=N/C(=S)Nc1ccc(Cl)c(Cl)c1	4.9	-22.7	-180.4	-163.8	-3.6	-3.2	/	/	/
COc1ccc(NC(=O)COC(=O)CNC(=O)c2cccs2)cc1Cl	-2.7	-14.9	15.3	8.3	-3.8	-1.6	/	/	/
Cc1ccc(/C=C/C(=O)c2cc(Br)ccc2OC(=O)c2ccco2)cc1	-18.3	-27.7	-69.3	0.3	-4.1	-73.9	/	/	/
CC(=O)OCC=C1CCC2C3CC(C)C4=CC(=O)CCC4(C)C3C(O)CC12C (centres undefined)	20.7	6.7	7.5	17.5	18.6	-29.9	/	/	/
Cc1cccc(N=C2NC(=O)/C(=C\c3cccs3)S2)c1	29.7	13.9	-102.4	-94.8	-7.4	-2.0	/	/	/
Nc1ccc(CC(N)c2csc(Nc3cc(Oc4ccccc4)ncn3)n2)cc1 (centres undefined)	3.1	-4.8	17.1	15.2	-1.2	-10.9	/	/	/
COc1ccc(Nc2oc(COc3ccccc3OC)nc2C#N)cc1	-4.0	0.7	59.5*	77.0*	4.8	55.0*	51.4*	61.6*	56.6*
CCc1c(C)c2ccc(OC(C)C(=O)NC(Cc3c[nH]c4ccc(O)cc34)C(=O)O)c(C)c2oc1=O (centres undefined)	16.6	-11.9	7.1	0.5	2.9	5.9	/	/	/
Cc1nc(SCC(=O)Nc2nc3ccccc3s2)c(C#N)c(C)c1C	27.3	91.7*	89.0*	92.8*	-48.9	106.8*	90.1*	94.8*	104.8*	Mdm2-MdmX confirm=101.2*
